# Reference: PubChem BioAssay AID651793 (National Center for Advancing Translational Sciences (NCATS), 2012)
# Records with an inconclusive call do not appear. Calls of active or inactive are those of the source. The call rests on the fitted dose curve; in most records, active means well fitted inhibition curve with a large enough effect; inconclusive means small, poorly fitted or top-dose-only effect; inactive means flat fitted curve, though single readings scatter.
# Test: InCell qHTS Assay for Inhibitors of the mTORC1 Signaling Pathway in WT MEF Cells: Hit Validation
# Conditions: WT MEF phospho-rpS6 immunofluorescence, Acumen, 24 h; series mostly up to 38.3 µM; activity change, negative = inhibition: at the top concentration
# Excerpt: The mammalian target of rapamycin (mTOR) is an intracellular serine/threonine kinase Aberrant regulation of mTOR signaling plays a causative role in a number of human diseases, including cancer, benign tumors such as lymphangioleiomyomatosis (LAM) and Tuberous Sclerosis Complex (TSC), and metabolic diseases such as diabetes and obesity. This project aims to identify inhibitors of ribosomal protein S6 (rpS6) phosphorylation. The phosphorylation of rpS6 is a key event downstream of mTOR activation. The assay uses a phospho-specific antibody of phospho-rpS6 to detect inhibitors of mTOR activation. Mutations in the Tsc1 and Tsc2 genes are the underlying genetic lesions responsible for TSC, causing constitutive activation of the mTORC1 pathway and leading to profound effects on cell metabolism. Aberrant metabolism in cancer has recently received significant attention as a target to develop therapeutic agents in the treatment of cancer.1 As Tsc2-/- cells have lost the ability to respond to energy and growth factor deprivation, these cells are unable to properly down regulate cellular biosynthetic processes in response to metabolic stress, and are thus extremely sensitive to glucose deprivation-induced death.2 A central goal of this project is to explore the unique cell survival and metabolic properties of cells with Tsc1 or Tsc2 by screening for compounds that selectively target the Tsc2-/- MEFs by screening both Tsc2-/- and WT MEF cell lines. We hope to better understand these aspects of TSC physiology in order to exploit them for therapeutic benefit. NIH Molecular Libraries Probe Production Centers Network [MLPCN] NIH Chemical Genomics Center [NCGC] MLPCN Grant: NS059428 Assay Submitter (PI): Blenis, John; Harvard University
# For quantitative high throughput analysis of mTORC1 signaling, we developed a cell-based assay for immuno-fluorescence based detection of rpS6 phosphorylation on the Acumen Explorer that will be used a platform for the primary small molecule screen. Mouse embryonic fibroblasts (MEFs) are cultured in 1536-well plates using DMEM + 10% FBS. Twenty-four hrs after plating, test compounds (solubilized in DMSO) are delivered and incubated with the cells for 24 hrs at 37 degree Celsius. Following the incubation, media with compound is aspirated and the cells are fixed in 4% paraformaldehyde (PFA) containing PBS + 0.2% TX-100. Next, PFA is aspirated, cells are washed two times with PBS plus 0.2% TX-100 and the cells are blocked for 1 hr at room temperature (blocking buffer: LiCOR Blocking Buffer plus 0.2% TX-100). This is followed by aspiration and staining with Alexa-488 conjugated-phospho-rpS6 Ser235/236 antibody for 2 hours at room temperature (Cell Signaling Technology # 4803, 1:50 dilution in blocking buffer). Cells are washed two times with PBS plus 0.2% TX-100, and stained with 10 uM propidium iodide (PI) for 20-25 minutes for cell number measurement (1:500 dilution of Hoescht staining is also added for IN Cell imaging). The plates are scanned on the Acumen Explorer laser scanning instrument (TTP Labtech) using the 488nm laser for simultaneous excitation of the Alexa-488 and PI. The fluorescence emission from the Alexa-488 conjugated rpS6 phospho-235/236 antibody staining is selected using a […] band pass filter. Fluorescence emission from the PI stain is selected using a 575-640 nm band pass filter. The normalized phospho-S6 staining is calculated as the ratio of the integrated Alexa 488 intensity divided by the integrated PI intensity for the single concentration rapamycin control (7.5 nM) and DMSO columns. […] Inhibition of the pathway is defined based on the normalized phospho-S6 intensity in rapamycin treated cells. […]
SMILES,"activity change, negative = inhibition",Potency
CCOc1ccc(Nc2nc(Nc3ccc(OCC)cc3)nc(N3CCOCC3)n2)cc1,-14% (inactive),
Cc1cc(N2CCN(C)CC2)nc2ccc(NC(=O)c3ccc(C(C)(C)C)cc3)cc12,,15.9 µM (active)
COc1cc(-c2nc3ncccn3c2Nc2ccc(C)cc2C)ccc1O,-17.7% (inactive),
Cc1cccc(Nc2nc(Nc3cccc(C)c3)nc(N3CCOCC3)n2)c1,,20 µM (active)
Cc1c(C(=O)OCCOc2ccccc2)[nH]c2c1C(=O)CC(c1ccccc1Cl)C2 (configuration not stated),2.04% (inactive),
COc1ccccc1Nc1c2c(nc3ccc(NC(=O)c4ccc(N(C)C)cc4)cc13)CCCC2,,5.65 µM (active)
CCCOc1ccc(C(=O)Nc2ccc(NC(=O)c3ccccc3)c(C)c2)cc1,,6.34 µM (active)
COc1ccc(Nc2c3c(nc4ccc(NC(=O)/C=C/c5cccc(OC)c5OC)cc24)CCCC3)cc1OC,,8.95 µM (active)
CCOc1ccc(/C=C/C(=O)Nc2ccc3nc(N(CC)CC)cc(C)c3c2)cc1OC,,10 µM (active)
COc1cc(Nc2nc(-c3ccc(OC)c(OC)c3)nc3ccccc23)cc(OC)c1,0.662% (inactive),
CCN1CCN(c2cc(C)c3cc(NC(=O)/C=C/c4ccc(C)cc4)ccc3n2)CC1,-0.932% (inactive),
COc1cc(NC(=O)c2cccc(F)c2)ccc1NC(=O)c1cc2ccccc2o1,,8.95 µM (active)
Cc1cc(N2CCCCC2)nc2ccc(NC(=O)/C=C/c3ccccc3OC(C)C)cc12,-15.8% (inactive),
CCCCc1ccc(C(=O)Nc2ccc3nc(N4CCN(CC)CC4)cc(C)c3c2)cc1,,8.95 µM (active)
CCOc1ccc(C2CC(=O)c3c([nH]c(C(=O)OCc4ccccc4)c3C)C2)cc1 (configuration not stated),-1.88% (inactive),
C=CCNC1=C2C[C@@H](C)C[C@H](OC)[C@H](O)[C@@H](C)/C=C(\C)[C@H](OC(N)=O)[C@@H](OC)/C=C\C=C(/C)C(=O)NC(=CC1=O)C2=O,,0.252 µM (active)
COc1ccccc1Nc1c2c(nc3ccc(NC(=O)c4cccc(OC)c4OC)cc13)CCCC2,,17.9 µM (active)
CCN1CCN(c2cc(C)c3cc(NC(=O)/C=C/c4ccc(OCCC(C)C)cc4)ccc3n2)CC1,,3.18 µM (active)
CCN(CC)c1cc(C)c2cc(NC(=O)/C=C/c3cc(OC)c(OC)c(OC)c3)ccc2n1,,22.5 µM (active)
CCN1CCN(c2cc(C)c3cc(NC(=O)c4cc(OC)cc(OC)c4)ccc3n2)CC1,0.907% (inactive),
COc1ccc(/C=C/C(=O)Nc2ccc3nc4c(c(Nc5ccc(OC)c(OC)c5)c3c2)CCCC4)cc1,,11.3 µM (active)
CCCOc1ccc(C(=O)Nc2ccc(NC(=O)c3ccccc3)c(Br)c2)cc1,,10 µM (active)
O=C1CC(c2ccccc2)Cc2[nH]c(=O)c(-c3nc(-c4cccc(Cl)c4)cs3)cc21 (configuration not stated),-4.76% (inactive),
O=C1CC(c2ccccc2)Cc2[nH]c(=O)c(-c3nc(-c4ccc(Cl)cc4)cs3)cc21 (configuration not stated),-11.7% (inactive),
CCN1CCN(c2cc(C)c3cc(NC(=O)c4cccc(Cl)c4)ccc3n2)CC1,2.04% (inactive),
COc1ccccc1Nc1c2c(nc3ccc(NC(=O)/C=C/c4cc(OC)c(OC)c(OC)c4)cc13)CCCC2,,2.52 µM (active)
COc1ccc(OC)c(C2CC(=O)c3c([nH]c(C(=O)OCc4ccc(C)cc4)c3C)C2)c1 (configuration not stated),0.434% (inactive),
